{"source": "PubChem BioAssay AID2783", "about": "(National Center for Advancing Translational Sciences (NCATS), 2010)", "note": "Inconclusive results are not listed. A number with no mark means an inactive call. The call rests on the fitted dose curve; in most records, active means well fitted inhibition curve with a large enough effect in the polarisation, with a control signal flat (not every such curve was filed as active); inconclusive means small, poorly fitted or top-dose-only effect, or effect the other way, or a change in a side signal; inactive means no such curve, though single readings can be large or run the other way; the % refers to the polarisation."}
{"target": "Menin (Homo sapiens) (UniProt O00255)", "sequence (O00255 whole entry, looked up)": "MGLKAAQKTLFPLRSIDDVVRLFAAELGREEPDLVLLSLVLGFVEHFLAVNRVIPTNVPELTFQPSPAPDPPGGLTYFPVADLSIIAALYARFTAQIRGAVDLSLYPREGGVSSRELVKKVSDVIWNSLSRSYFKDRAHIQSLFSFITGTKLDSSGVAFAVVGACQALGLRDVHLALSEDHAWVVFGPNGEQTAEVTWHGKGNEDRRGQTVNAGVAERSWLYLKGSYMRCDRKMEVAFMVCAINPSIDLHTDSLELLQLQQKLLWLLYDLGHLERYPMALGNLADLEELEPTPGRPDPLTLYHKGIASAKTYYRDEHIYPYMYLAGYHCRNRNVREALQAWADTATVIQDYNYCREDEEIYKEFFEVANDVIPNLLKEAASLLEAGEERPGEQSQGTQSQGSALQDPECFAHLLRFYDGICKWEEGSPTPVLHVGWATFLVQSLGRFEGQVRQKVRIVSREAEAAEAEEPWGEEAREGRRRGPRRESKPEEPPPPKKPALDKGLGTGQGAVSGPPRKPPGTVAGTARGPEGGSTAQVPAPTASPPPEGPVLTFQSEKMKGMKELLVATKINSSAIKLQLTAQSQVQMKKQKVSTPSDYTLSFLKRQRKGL", "experiment": "Confirmation of Inhibitors Targeting the Menin-MLL Interaction in MLL Related Leukemias: Competition With Fluorescein Labeled MLL-derived Peptide; further: on the % scale 0 is the no-effect control and ±100 the full control effect", "conditions": "Fluorescence polarization, fluorescein-MLL peptide displacement from menin; series mostly up to 100 µM; activity change, negative = inhibition: at the top concentration"}
{"compound": "CC1CCCCN1S(=O)(=O)c1ccc(C(=O)Nc2ccccc2-c2nc3ccccc3[nH]2)cc1", "note": "(centres undefined)", "activity change, negative = inhibition": "8.04% [at 288 µM]"}
{"compound": "Cn1ncc2c(N3CCCCC3)nc(NCCCO)nc21", "activity change, negative = inhibition": "-12.3%"}
{"compound": "Cc1cc2ccccc2nc1SCC(=O)Nc1nc(-c2ccccc2)cs1", "activity change, negative = inhibition": "17.8% [at 288 µM]"}
{"compound": "CCCC(=O)Nc1cccc(NC(=O)c2ccc([N+](=O)[O-])cc2Cl)c1", "activity change, negative = inhibition": "0.163% [at 288 µM]"}
{"compound": "COc1ccc2nc(NC(=O)CSc3nnc(N)s3)sc2c1", "activity change, negative = inhibition": "1.97%"}
{"compound": "COc1ccc(N(C(=O)c2ccncc2)S(=O)(=O)c2ccc(Cl)cc2)cc1", "activity change, negative = inhibition": "-1.48%"}
{"compound": "COc1cc(/C=C2/C(=O)N(c3ccc(Br)cc3)N=C2C)cc(OC)c1OC", "activity change, negative = inhibition": "-0.325% [at 288 µM]"}
{"compound": "CCCOc1ccc(C(=O)NNC(=S)NC(=O)c2cc(-c3ccc(Cl)cc3)nc3ccccc23)cc1", "activity change, negative = inhibition": "-3.33% [at 288 µM]"}
{"compound": "COc1ccccc1CNCC(=O)Nc1ccc(C#N)cc1", "activity change, negative = inhibition": "-3.17% [at 288 µM]"}
{"compound": "CC(=O)Nc1ccc(-c2cc3ccccc3o2)cc1", "activity change, negative = inhibition": "-1.48%"}
{"compound": "CN(C)c1ccc(N=Nc2ccc(C(=O)O)cc2)cc1", "activity change, negative = inhibition": "3.8%"}
{"compound": "COc1ccc(NC(=O)N2CC[C@@]3(CCCN(C(=O)c4csnn4)C3)C2)cc1", "activity change, negative = inhibition": "-0.89%"}
{"compound": "CC(=O)N1c2ccccc2C2(O)N=C(C)SC12", "note": "(centres undefined)", "activity change, negative = inhibition": "-1.79% [at 288 µM]"}
{"compound": "COc1ccc(NC2=C(NCCO)C(=O)c3ccccc3C2=O)cc1", "activity change, negative = inhibition": "3.49% [at 288 µM]"}
{"compound": "CCN(CC)c1nc(-c2ccc(C(=O)NN)cc2)nc(-c2ccc(C(=O)NN)cc2)n1", "activity change, negative = inhibition": "-6.99% [at 288 µM]"}
{"compound": "CCOc1ccccc1N(CC(=O)Nc1ccccc1C(=O)N1CCCC1)S(C)(=O)=O", "activity change, negative = inhibition": "-16.7%"}
{"compound": "CCCCn1c(SCC(=O)NCc2ccc(OC)c(C(=O)O)c2)nc2cc(S(N)(=O)=O)ccc21", "activity change, negative = inhibition": "-8.37% [at 288 µM]"}
{"compound": "CCCCCC1CCC(C(=O)NCCN2CCOCC2)CC1", "note": "(centres undefined)", "activity change, negative = inhibition": "-20.4%"}
{"compound": "COc1ccc(N(CC(=O)NC2CC3CCC2C3)S(=O)(=O)c2ccc(C)cc2)cc1OC", "note": "(centres undefined)", "activity change, negative = inhibition": "8.09%"}
{"compound": "O=C(O)CCC(=O)Nc1ccc(SSc2ccc(NC(=O)CCC(=O)O)cc2)cc1", "activity change, negative = inhibition": "1.46% [at 288 µM]"}
{"compound": "COc1cc2c(cc1NC(=S)NC(=O)c1c(OC)cccc1OC)oc1ccccc12", "activity change, negative = inhibition": "-15%"}
{"compound": "O=C1C(Cl)=C(NC(=O)c2ccccc2)C(=O)C(Cl)=C1NC(=O)c1ccccc1", "activity change, negative = inhibition": "5.77% [at 288 µM]"}
{"compound": "CC(=O)Nc1ccc(-c2cc(-c3ccc(NC(C)=O)cc3)nc(-c3ccc(NC(C)=O)cc3)n2)cc1", "activity change, negative = inhibition": "-13.7%"}
{"compound": "NC(=O)C1CCN(C2=C(Cl)C(=O)c3ccccc3C2=O)CC1", "activity change, negative = inhibition": "-7.88% [at 288 µM]"}
{"compound": "COc1ccc(CN2CCN(C(C)C(=O)N(C)Cc3cccc(F)c3)CC2)cc1OC", "note": "(centres undefined)", "activity change, negative = inhibition": "-2.91%"}
{"compound": "O=C(N/N=C/c1cn(-c2ccccc2)nc1-c1cc2ccccc2o1)c1ccccc1Br", "activity change, negative = inhibition": "-4.27%"}
{"compound": "C[N+]1(CCNC(=O)/C=N/O)CCCCC1", "activity change, negative = inhibition": "-18.6%"}
{"compound": "O=C(NC(=S)N1CCCc2ccccc21)c1ccc([N+](=O)[O-])cc1", "activity change, negative = inhibition": "-11.5%"}
{"compound": "CCOc1ccc2c(c1)C(NC(C)=O)C(=O)N2CCN1CCOCC1", "note": "(centres undefined)", "activity change, negative = inhibition": "-25.5%"}
{"compound": "O=C(c1cc(F)c(F)cc1Cl)N1CCN(c2ncccn2)CC1", "activity change, negative = inhibition": "-2.83%"}
{"compound": "COc1ccc(-c2cc(-c3ccc(C)cc3)n[nH]2)c(O)c1", "activity change, negative = inhibition": "2.76% [at 288 µM]"}
{"compound": "O=C(Nc1ccc2c(c1)OCO2)c1ccccc1", "activity change, negative = inhibition": "-1.62%"}
{"compound": "NC(=O)c1cc2ccccc2o/c1=N/NC(=O)c1cccc(F)c1", "activity change, negative = inhibition": "-12.4%"}
{"compound": "Cc1nc(C)c(-c2ccc(SCc3ccccc3F)nn2)s1", "activity change, negative = inhibition": "-13%"}
